From PubChem BioAssay AID1688 (National Center for Advancing Translational Sciences (NCATS), 2009)
Screen size: about 220,000 compounds; about 2,400 (1.1%) were called active. Inconclusive results (about 7%) are left out. The call rests on the fitted dose curve; in most records, active means well fitted inhibition curve with a large enough effect; inconclusive means small, poorly fitted or top-dose-only effect, or effect the other way; inactive means no such curve, though single readings can be large or run the other way. The sample as a whole holds a higher share of actives than the screen did.

test: qHTS Multiplex Assay to Identify Dual Action Probes in a Cell Model of Huntington: Aggregate Formation (GFP); conditions: PC12 HttQ103-GFP aggregates, Acumen cytometry, 40 h; series mostly up to 9.22 µM; activity change, negative = inhibition: at the top concentration; further: nearly all actives have a fitted effect of over 60% in size
How it was run: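 Compounds (qHTS titration) were added to PC12 cells expressing an ecdysone-driven HTT exon 1 Q103–GFP fusion after induction with 100 nM tebufenozide. Aggregate formation was measured as GFP objects in cell lysates.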
On the % scale 0 is the no-effect control and ±100 the full control effect; potency means the concentration at half of the fitted maximal effect.

Activity change, negative = inhibition, inactive:
CCOC(=O)N/N=C1\CC(C)S(=O)(=O)c2ccc(Cl)cc21 (stereo not drawn) 2.2%
CC(C)CN(CC(C)C)CC(O)CN(c1ccccc1)S(=O)(=O)c1ccccc1[N+](=O)[O-] (stereo not drawn) -1.18%
COc1ccc(-c2[nH]ncc2/C=N/NC(=O)c2cc(Br)ccc2O)c(OC)c1 -30.4% [at 46.1 µM]
COC(=O)c1ccccc1NC(=O)CSc1nnnn1C -29.7% [at 46.1 µM]
O=C(Nc1cccc(C(F)(F)F)c1)c1cnccn1 -11%
COc1ccc(Cl)cc1C(=O)NNC(=O)c1nc2nc(C)cc(C)n2n1 16.4%
O=C(Nc1cc(C(F)(F)F)ccc1Cl)c1cc(C2CC2)on1 -12.3% [at 46.1 µM]
COc1ccccc1CNC(=O)CCn1c(=O)sc2ccccc21 0.103% [at 46.1 µM]
Cn1c(CSCC(=O)Nc2ccccc2)nnc1SCc1ccccc1 -3.46%
CN(C)c1ccc(/C=N/N(Cc2ccccc2)c2ccccc2)cc1 0.998% [at 46.1 µM]
CCOc1ccc(-n2c(O)c(/C=N/Nc3nnc(C)c(=O)[nH]3)c3ccccc3c2=O)cc1 5.42% [at 46.1 µM]
Cc1cc(N2CCN(Cc3ccc4c(c3)OCO4)CC2)n2ncnc2n1 -6.11% [at 46.1 µM]
CN(NC(=O)c1ccccc1)c1nc2ccccc2nc1C(F)(F)F -19.7% [at 46.1 µM]
Fc1ccc(-c2csc(-c3ccc(C4SCCS4)cc3)n2)cc1F -8.2%
CCOc1cc(N2CCOCC2)c(OCC)cc1NC(=O)c1cc(C)nc2ccccc12 6.16%
FC(F)(F)c1ccc(-n2cn[nH]c2=S)cc1 -29%
O=C(CC(=O)Nc1ccc(Cl)c(Cl)c1)N/N=C/c1ccc(O)cc1 -2.59% [at 46.1 µM]
O=C(N/N=C/c1cccc([N+](=O)[O-])c1)c1ccncc1 7.45%
COc1ccc(OCC(=O)Nc2cc(C)c(Cl)cc2OC)c([N+](=O)[O-])c1 7.75% [at 46.1 µM]
Cc1ccc(NC(=O)C/C(N)=N/O)cc1Cl -5.66%
Brc1ccc(C2=CC(c3ccco3)n3ncnc3N2)cc1 (stereo not drawn) -24.3% [at 46.1 µM]
Cc1nnc(C)c2c(C)n(N)c(C)c12 0.29%
Cc1c(Cl)c([N+](=O)[O-])nn1CCCC(=O)Nc1cc(Cl)ccc1Cl 6.08% [at 46.1 µM]
CCOC(=O)c1sc(NC(=O)CSc2ncccn2)c(C#N)c1C -1.2% [at 46.1 µM]
CCOC(=O)N1CCN(C(=O)C2CCN(Cc3ccc(OC)cc3OC)CC2)CC1 4.49% [at 46.1 µM]
O=C(c1ccc(=O)oc1)N1CCC(C(O)(c2ccccc2)c2ccccc2)CC1 -8.46%
Cc1c(NC(=O)CN2C(=O)C(=O)N(Cc3ccccc3)C2=O)c(=O)n(-c2ccccc2)n1C 0.334%
CCNC(=S)N1CCN(CCN=CC2=C(O)CC(C)(C)CC2=O)CC1 -0.873%
CN(NC(=O)c1ccccc1F)c1nc(C(F)(F)F)nc2ccccc12 -0.998% [at 46.1 µM]
CC(=O)c1ccc(NC(=S)NC(=O)CC(C)C)cc1 -8.99% [at 46.1 µM]
CC(C)(C)c1nnc(NC(=O)C2c3ccccc3Oc3ccccc32)s1 -14.3%
Cc1ccc(-c2c[n+](=O)c3c(n2[O-])CCC3)cc1 -12.9%
Cc1cc(NCc2cccnc2)no1 -1.89%
Cc1nnc(N/N=C/c2ccccn2)[nH]c1=O -25.2%
COC(=O)c1sccc1NC(=O)CC1C(=O)NCCN1C(=O)Nc1ccc(F)cc1F (stereo not drawn) -10.3%
CCOC(=O)c1c(NC(=O)c2ccc(N3CCOCC3)c([N+](=O)[O-])c2)sc(C)c1C -1.54% [at 46.1 µM]
Brc1ccc(-c2n(-c3ccccn3)c3ccccc3[n+]2-c2ccccn2)cc1 8.85%
CCC(=O)N1CCCc2ccccc21 -7.24%
CCOC(=O)c1cc2n(c1N)-c1ccccc1C2=O -8.66% [at 46.1 µM]
CCOC(=O)CNC(=O)CSc1nnnn1-c1cc(C)ccc1C 14.2% [at 46.1 µM]
COC(=O)/C=C(\Oc1ccccc1)C1(O)CCCCC1 13.9%
CCc1ccc2nc(Nc3ncc(C(C)=O)c(C)n3)nc(C)c2c1 -19.3%
CC(CO)(CO)NC(=O)c1ccc(=O)[nH]n1 11.4%
CN1CCN(S(=O)(=O)c2ccc(NC(=O)c3ccco3)cc2)CC1 11.2% [at 46.1 µM]
Cc1cc(Cl)c(S(=O)(=O)NCC2CCCO2)cc1OCC(N)=O (stereo not drawn) -10.1% [at 46.1 µM]
CCCCN(CCCC)CC(O)Cn1c2ccccc2c(=O)c2ccccc21 (stereo not drawn) -13.4%
CC(=O)NCC(O)c1ccc([N+](=O)[O-])cc1 (stereo not drawn) -18.6%
NC(=O)Cc1ccc2c(c1)[nH]c1ccccc12 14%
Cc1cc(C)cc(OCC(=O)O/N=C(\N)Cc2ccc([N+](=O)[O-])cc2)c1 -1.2%
COCCn1c(C)cc(C(=O)CSc2nc3ccccc3c(=O)n2C(C)COC)c1C (stereo not drawn) -9.69% [at 46.1 µM]
O=S(=O)(Nc1ccccc1N1CCOCC1)c1ccc(Cl)s1 -24.5% [at 46.1 µM]
CCOC(=O)c1c(C)nn(-c2ncccc2NC(=O)CCC(=O)O)c1C 16.3%
O=S(=O)(c1ccc(Cl)cc1)N1CCCN(c2ccc(C(F)(F)F)cn2)CC1 -10.6%
CCN1/C(=C/C(=S)Nc2ccccc2)Sc2ccccc21 4.06%
COC(=O)c1ccccc1Sc1c(/C=N/OCc2ccc(Cl)cc2)c(C(F)(F)F)nn1C -26.1% [at 46.1 µM]
COc1cccc(NC(=O)CN(C)S(=O)(=O)c2ccc(C)cc2)c1 28% [at 46.1 µM]
Cc1cc(=O)[nH]c(SCC(=O)Nc2ccc(Br)cc2)n1 -8.52%
O=c1c2ccccc2cnn1Cc1n[nH]c(=S)n1-c1ccccc1F -0.823%
O=C(NCCCN1CCOCC1)c1ccc(N2CCCC2)c([N+](=O)[O-])c1 3.94%
O=C(Nc1nnc(-c2ccco2)o1)c1ccc(S(=O)(=O)N2CCOCC2)cc1 -4.11% [at 46.1 µM]
C/[N+]([O-])=C\c1ccc([N+](=O)[O-])o1 1.96% [at 46.1 µM]
S=c1[nH]nc(-c2cc(-c3ccsc3)n[nH]2)n1-c1ccccc1 -11.3%
Cc1cc(-c2ccc(/C=N/n3cnnc3)o2)c([N+](=O)[O-])cc1C 3.65% [at 46.1 µM]
O=C(CSc1nc2ccccc2c(=O)n1CCCO)N1CCc2ccccc21 4.23% [at 46.1 µM]
COc1cc(OC)nc(S(C)(=O)=O)n1 5.84% [at 46.1 µM]
O=C(CNC(=O)c1ccc(-c2ccccc2)cc1)OCc1ccc(Cl)cc1 17.4% [at 46.1 µM]
CCN(CC)C(=O)c1sc(NC(=O)c2ccco2)c(C#N)c1C -5.71% [at 46.1 µM]
CC(C)(C)n1cnnc1Sc1ccc([N+](=O)[O-])cn1 4.48%
COC(=O)c1ccc(CN(c2ccccc2OC)S(=O)(=O)c2cccs2)o1 -2.95% [at 46.1 µM]
O=C(Nc1cc(Cl)cc(Cl)c1)C(NCCCO)c1ccccc1 (stereo not drawn) 2.63% [at 46.1 µM]
CN(C(=O)CCn1c(=S)oc2ccccc21)C1CCCCC1 -13.5%
Cc1cccc(C)c1NC(=O)NC1=CCCN1C -4.99% [at 46.1 µM]
O=C(CSc1nc2ccccc2[nH]1)c1cccs1 9.78% [at 46.1 µM]
Cc1cccc(NC(=O)c2sc3nc4c(c(-c5ccco5)c3c2N)CCC4)c1 -5.16% [at 46.1 µM]
O=C(O)Cc1ccc(-c2ccccc2)cc1 4.1% [at 46.1 µM]
COc1cccc(NC(=O)c2ccc(S(=O)(=O)N(C)C)cc2)c1 11% [at 46.1 µM]
Brc1ccc(-c2nn[nH]n2)cc1 11.1%
Cc1cc(C)cc(NS(=O)(=O)c2ccc(F)cc2)c1 23.6%
C/C=C/C=N/NC(=O)c1ccncc1 11.7% [at 46.1 µM]
O=C(Cc1c(F)cccc1Cl)Nc1ccc(-n2cnnn2)cc1 -5.01% [at 46.1 µM]
Cc1cc(Cl)ccc1NNC(=O)c1snnc1C 3.92%
CCOC(=O)c1cnc(COc2ccccc2Cl)[nH]c1=O 2.2%
CCc1cc(CNC(=O)CC2C(=O)NCCN2Cc2ccccc2C(F)(F)F)on1 (stereo not drawn) -15.2%
O=C(O)CCC(=O)Nc1nc2ccc([N+](=O)[O-])cc2s1 -9.22% [at 46.1 µM]
CCOC(=O)N1CCN(Cc2nc3c(c(=O)n(C)c(=O)n3C)n2Cc2ccccc2)CC1 6.2% [at 46.1 µM]

Potency, active:
N#Cc1c(NC(=O)c2ccc(N3CCOCC3)c([N+](=O)[O-])c2)sc2c1CCCC2 5.62 µM
Cc1c(C(=O)OC(C)C)sc(NC(=O)c2cccnc2)c1C#N 11.2 µM
COC(=O)C1=C(C)N(C)C(=S)NC1c1ccccc1 (stereo not drawn) 3.16 µM
COc1ccc(-c2cc(C(F)(F)F)nc(S(C)(=O)=O)n2)cc1OC 10 µM
COc1ccc(NS(=O)(=O)c2ccc(NC(=S)NC(=O)CC(C)C)cc2)cc1 22.4 µM
COCCNC(=O)c1snc2ccc(Cl)cc12 10 µM
O=c1c([N+](=O)[O-])cccn1Cc1ccc(F)cc1Cl 10 µM
CCc1ccc(-c2nn(-c3ccccc3)cc2CSC(=N)N)cc1 17.8 µM
Clc1ccc2c(c1)C1=C(C(c3ccncc3)O2)C(c2ccc(Br)cc2)n2ncnc2N1 (stereo not drawn) 12.6 µM
CC(=O)Nc1ccc(C(=O)/C=C/c2ccc[nH]2)cc1 11.2 µM
COC(=O)c1ccc(Cc2ccccc2)o1 0.0004 µM
CC(Oc1ccc2ccccc2c1)C(=O)NNC(=S)NC(=O)c1ccco1 (stereo not drawn) 11.2 µM
COC(=O)c1ccc(NC(=O)c2ccccc2NS(=O)(=O)c2ccccc2)cc1 11.2 µM
Cc1nc2ccccc2c(C)c1C(=O)c1ccc(F)cc1 7.94 µM
O=C1C2C3C=CC(C4CC34)C2C(=O)N1/N=C/c1ccc(-c2ccccc2[N+](=O)[O-])o1 (stereo not drawn) 25.1 µM
Cc1nc(SCC(=O)N2CCc3ccccc3C2)c2c(C)c(C)sc2n1 14.1 µM
CCOc1cc(N2CCOCC2)c(OCC)cc1NC(=O)COc1cccc2cccnc12 3.55 µM
CCOC(=O)CSc1nnc(NC(=O)c2cccc(S(=O)(=O)N3CCCC3)c2)s1 1 µM
O=C(Nc1cnn(Cc2ccc(Cl)cc2)c1)C1CCCC1 0.794 µM
O=c1c2ccccc2nc2n1C(CSCc1ccccc1)CS2 (stereo not drawn) 11.2 µM
CCn1c(/C=C/c2ccc([N+](=O)[O-])o2)nc2ccccc2c1=O 11.2 µM
CCN1/C(=C/c2ccc3ccc(C)cc3[n+]2CC)Sc2ccccc21 7.94 µM
Cc1[nH]n(-c2ccccc2)c(=O)c1/C=N/NC(=O)c1ccoc1C 7.08 µM
